From PubChem BioAssay (NCATS) come the findings set out here.

Records with an inconclusive call do not appear. Active and inactive are the calls of the source. Calls come from the whole dose curve; as a rule, active = well fitted inhibition curve with a large enough effect; inconclusive = small, poorly fitted or top-dose-only effect; inactive = flat fitted curve, though single readings scatter. Where a SMILES comes first, the peptide text is derived from it. The star is where a group is joined. PhAc = O=C(Cc1ccccc1)*
% is set by controls: 0 for no effect and ±100 for the full control effect.

This assay in a line: P-glycoprotein substrates identified in KB-8-5-11 adenocarcinoma cell line, qHTS therapeutic library screen (AID 1346987). Note: nearly all actives have a fitted effect of over 65% in size. Particulars: KB-8-5-11 (P-gp overexpressing) viability, CellTiter-Glo, 72 h; series mostly up to 44.5 µM; activity change, negative = cytotoxicity: at the top concentration. In outline:
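KB-8-5-11, a colchicine-selected P-gp-overexpressing KB-3-1 subline, was grown without colchicine for the assay. Cells were seeded at 500 cells/well, dosed in concentration-response and incubated 72 h at 37 degree C, 5% CO2. Viability was read by CellTiter-Glo luminescence.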
A general note: qHTS replaces the single test concentration by a dilution series.
On to `CC1=CCC[C@@H]2[C@@](C)(CCc3ccoc3)[C@H](C(=O)O)CC[C@@]12C`, for which the “activity change, negative = cytotoxicity” value is 1.12% (inactive).

Consider `CC1(C)C(=O)CCC2(C)C1C(O)C=C1COC(=O)C12O` (centres undefined), for which the “activity change, negative = cytotoxicity” value is -1.42% (inactive). Still for that read-out and setting: under `OC[C@@]1(O)CO[C@H](OC[C@H]2O[C@@H](OC(CCCCc3ccc(O)cc3)CCc3ccc(O)cc3)[C@H](O[C@H]3OC[C@](O)(CO)[C@H]3O)[C@@H](O)[C@@H]2O)[C@@H]1O` (some centres undefined) stands 4.32% [at 17.3 µM] (inactive). Still for that read-out and setting: under `CC[C@H]1OC(=O)[C@H](C)C(=O)[C@H](C)[C@@H](OC2O[C@H](C)C[C@H](N(C)C)[C@H]2O)[C@@H](C)C[C@@H](C)C(=O)/C=C/[C@]1(C)O` (some centres undefined) stands 9.84% [at 17.3 µM] (inactive). In the case of `CC1(C)CC[C@]2(C(=O)O[C@@H]3O[C@H](CO)[C@@H](O)[C@H](O)[C@H]3O)[C@H](O)C[C@]3(C)C(=CCC4[C@@]5(C)CC[C@H](O[C@@H]6OC[C@@H](O)[C@H](O)[C@H]6O)[C@@](C)(C(=O)O)C5CC[C@]43C)[C@@H]2C1` (some centres undefined), the “outcome” value was “inactive [at 17.3 µM]”. On to `CC(C)[C@@H](C(=O)O)N1Cc2c(cc(O)c3c2O[C@]2(C3)[C@H](C)CCC3C(C)(C)[C@H](O)[C@H](O)C[C@@]32C)C1=O` (some centres undefined), for which the “activity change, negative = cytotoxicity” value was 9.41% [at 17.3 µM] (inactive). Still for that read-out and setting: under `N[C@@H](CCNCc1ccc(Cl)cc1)C(=O)N1CCCCC1` stands 9.84% (inactive); under `C=C(CCO)C(=O)OCC1OCC(OC(=O)C(=C)CCO[C@@H]2O[C@H](COC(=O)C(=C)CCO[C@@H]3O[C@H](CO)[C@@H](O)[C@H](O)[C@H]3O)[C@@H](O)[C@H](O)[C@H]2O)C(O)C1O` (some centres undefined), 9.54% [at 17.3 µM] (inactive). Still for that read-out and setting: under `CC(=O)OC1CC(C(C)(C)O)OC2CCC3(C)OC4=C(C(=O)C=C5C(C)C(OC(C)=O)C6(C)C(C)OC546)C(O)C3C12C` (centres undefined) stands -2.89% [at 17.3 µM] (inactive). For `CC1(C)C2CC[C@@]34CC(CC[C@H]3[C@]2(C)CC[C@@H]1O[C@@H]1O[C@H](CO)[C@@H](O)[C@H](O)[C@H]1O)[C@](C)(O)C4` (some centres undefined), the “outcome” value was “inactive [at 17.3 µM]”. As for `C[C@H]1CC[C@H]2[C@@H](C=C[C@@](C)(O)[C@]2(C)C(=O)CCO)C1`, the “activity change, negative = cytotoxicity” value is 5.93% (inactive). The same measure, in the same setting: with `C=CCc1cc(OC)c(OC(C)C(O)c2ccc(O)c(OC)c2)c(OC)c1` (centres undefined) the figure was -11.9% (inactive).

As for `CC1(O)CCC2C(C3C1CCC3(C)O)C2(C)C` (centres undefined), the result was inactive.

In the case of `CCOC(=O)CNC(=O)[C@@H]1CCCN1C(=O)Cc1ccccc1` (PhAc-Pro-Gly-OEt), the “activity change, negative = cytotoxicity” value was -7.85% (inactive). For `CN(C)CCC[C@]1(c2ccc(F)cc2)OCc2cc(C#N)ccc21`, the “activity change, negative = cytotoxicity” value is -3.17% (inactive). Consider `C=CC(C)(O)CC/C=C(\C)C1CC=C(C)C(=O)O1` (centres undefined), for which the “activity change, negative = cytotoxicity” value was 5.5% (inactive). The same measure, in the same setting: under `COc1ccc(C2(O)c3c(ccc4c3OC(C)(CCC=C(C)C)C=C4)NC(=O)C2OC)cc1` (centres undefined) stands 6.56% [at 17.3 µM] (inactive); under `C=C1CCC2C(C)(C)CC(O)CC2(C)C1CCC(C)CCOC(=O)CCC(=O)O` (centres undefined), -13.1% [at 17.3 µM] (inactive).

With `COc1ccc(C2(O)c3ccccc3NC(=O)C2OC)cc1` (centres undefined), the “activity change, negative = cytotoxicity” value is 2.94% (inactive). For `CN1CCc2cc(Cl)c(O)cc2[C@@H](c2cccc3c2OCC3)C1`, the “activity change, negative = cytotoxicity” value was -17.6% (inactive). With `NC[C@H]1CCC[C@@H](CNC(=O)[C@@H](Cc2c[nH]c3ccccc23)NC(=O)N2CCC3(C=Cc4ccccc43)CC2)C1`, the “activity change, negative = cytotoxicity” value was 4.11% (inactive). Still for that read-out and setting: with `CC(C)C1C(OC(=O)/C=C/c2ccccc2)CC2(C)OC2CCC2(C)OC2C1O` (centres undefined) the figure was -0.3% (inactive).

Turning to `Cn1nccc1-c1ccccc1Oc1ccc(S(=O)(=O)Nc2nccs2)cc1C#N`, the outcome was inactive. As for `C/C=C(/C)C(=O)O[C@H]1C[C@]2(C)O[C@@H]2[C@@H](OC(C)=O)[C@@]2(C)CC[C@@](O)(C(C)C)[C@H]12`, the “activity change, negative = cytotoxicity” value is -4.21% (inactive).
